Measured values reported in PubChem BioAssay (EPA / NIEHS).
Values joined by “and” are separate entries in the source; they are usually repeats but may differ in a detail not shown here. Equal entries are not always repeated. Inconclusive results are not listed. Some compounds were tested as several samples or in several runs, with calls that do not always agree. Active and inactive are the calls of the source. Rule for the calls, unless noted: active = hit-call score of the fitted dose curve at least 0.9, where 1 is the maximum; inactive = score below 0.9.

What was measured:
[1] = ATG_NFI_CIS: Attagene CIS-FACTORIAL HepG2 Assay for human Nuclear Factor I (NFI) (AID 2282989); details: HepG2 cis-regulatory reporter, NFI response element transcription; actives raise or lower the signal
How it was run: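 HepG2, transient MRTU, 24 h exposure; RNA→cDNA→PCR→FAM label→HpaI→CE fluorescence. Bidirectional fit, DMSO = baseline.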

[2] = molecular target: Myc proto-oncogene protein (Homo sapiens) (UniProt P01106); assay: ATG_Myc_CIS: Attagene CIS-FACTORIAL HepG2 Assay for human Myelocytomatosis (Myc) Proto-Oncogene Transcription Factor (AID 2282990); details: HepG2, Attagene cis-reporter transcription factor activity; actives raise or lower the signal
Sequence of Myc proto-oncogene protein (Homo sapiens) (P01106 whole entry, looked up): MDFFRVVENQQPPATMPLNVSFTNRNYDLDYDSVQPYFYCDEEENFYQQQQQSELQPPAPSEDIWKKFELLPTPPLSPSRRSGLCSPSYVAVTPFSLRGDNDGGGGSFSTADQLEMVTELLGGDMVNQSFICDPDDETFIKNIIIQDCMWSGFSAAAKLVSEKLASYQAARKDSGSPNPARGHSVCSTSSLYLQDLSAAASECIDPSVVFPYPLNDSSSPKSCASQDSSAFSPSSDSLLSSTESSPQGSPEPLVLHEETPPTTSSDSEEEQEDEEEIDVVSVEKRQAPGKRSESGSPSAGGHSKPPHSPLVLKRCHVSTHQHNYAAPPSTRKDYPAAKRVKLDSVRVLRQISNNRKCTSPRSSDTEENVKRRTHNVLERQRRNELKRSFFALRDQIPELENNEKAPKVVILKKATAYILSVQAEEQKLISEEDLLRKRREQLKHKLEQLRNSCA
How it was run: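 Multiplexed cis-reporter transcription in HepG2 cells after 24 h chemical treatment. Reporter mRNA measured by RT-PCR and capillary electrophoresis fluorescence; activity fitted bidirectionally against DMSO control.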

[3] = ATG_NF_kB_CIS: Attagene CIS-FACTORIAL HepG2 Assay for human Nuclear Factor Kappa B (NF-kB) (AID 2282991); details: HepG2 Attagene cis-factorial NF-kB reporter mRNA; actives raise or lower the signal
How it was run: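 HepG2 cells transiently transfected with multiplexed cis-element reporter units measuring endogenous transcription factor activity; reporter mRNA read 24 h after dosing by RT-PCR, fluorescent labelling, HpaI digestion and capillary electrophoresis. Bidirectional fit against DMSO baseline.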

[4] = ATG_NRF2_ARE_CIS: Attagene CIS-FACTORIAL HepG2 Assay for human Nuclear Factor Erythroid 2 Related Factor 2 (NFR2) response to Antioxidant Response Elements (ARE) (AID 2282992); details: HepG2 Attagene ARE/NRF2 reporter, transcription factor activity; actives raise or lower the signal
How it was run: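 Readout: reporter mRNA quantified by RT-PCR plus FAM-labelled primer extension, HpaI digestion and capillary electrophoresis, 24 h after dosing transfected HepG2 cells. Gain or loss of signal is fitted bidirectionally against DMSO baseline.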

[5] = ATG_Oct_MLP_CIS: Attagene CIS-FACTORIAL HepG2 Assay for human Octamer-Binding Transcription Factor (Oct) (AID 2282993); details: HepG2 Attagene cis-factorial Oct reporter, mRNA; actives raise or lower the signal
How it was run: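 Multiplexed cis-reporter assay in human liver HepG2 cells, 24 h incubation. Reporter RNA amplified and labelled, then resolved by capillary electrophoresis; DMSO serves as negative control and baseline.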

[6] = molecular target: Cellular tumor antigen p53 (Homo sapiens) (UniProt P04637); assay: ATG_p53_CIS: Attagene CIS-FACTORIAL HepG2 Assay for human p53 Transcription Factor (AID 2282994); details: HepG2 p53 cis-element reporter, Attagene mRNA; actives raise or lower the signal
Sequence of Cellular tumor antigen p53 (Homo sapiens) (P04637 whole entry, looked up): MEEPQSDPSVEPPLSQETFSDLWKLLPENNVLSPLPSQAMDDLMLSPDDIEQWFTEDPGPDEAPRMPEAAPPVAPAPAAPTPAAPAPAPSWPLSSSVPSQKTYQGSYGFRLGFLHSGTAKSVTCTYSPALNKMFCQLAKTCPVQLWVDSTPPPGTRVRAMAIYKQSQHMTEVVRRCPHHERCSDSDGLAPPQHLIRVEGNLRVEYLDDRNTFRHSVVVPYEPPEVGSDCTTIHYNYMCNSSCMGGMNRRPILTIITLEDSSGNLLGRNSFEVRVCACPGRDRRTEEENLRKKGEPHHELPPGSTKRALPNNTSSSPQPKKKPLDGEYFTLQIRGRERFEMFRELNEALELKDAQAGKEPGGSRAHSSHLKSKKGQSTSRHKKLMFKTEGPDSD
How it was run: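 Read-out: reporter mRNA by RT-PCR plus capillary electrophoresis with fluorescence detection. Human HepG2 liver cells carried transfected multi-reporter cis-element constructs, dosed 24 h. Gain or loss of signal fitted bidirectionally against DMSO control.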

[7] = BSK_3C_TissueFactor: BioMAP Diversity Plus: 3C Assay for Tissue Factor Biomarker Activity (AID 2282997); details: BioMAP 3C HUVEC, tissue factor biomarker readout; actives raise or lower the signal
How it was run: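 Readout: Tissue Factor ELISA. Cells: human primary umbilical vein endothelium. Time: 24 h after dosing. Analysis: bidirectional fit, DMSO baseline.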

[8] = BSK_3C_uPAR: BioMAP Diversity Plus: 3C Assay for Urokinase-type plasminogen activator receptor (uPAR) Biomarker Activity (AID 2282998); details: BioMAP 3C HUVEC, uPAR biomarker ELISA; actives raise or lower the signal
How it was run: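 Dose primary human umbilical vein endothelial cells, incubate 24 h, measure cell-surface uPAR by ELISA, then fit the signal in both directions against the DMSO negative control.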

[9] = BSK_3C_VCAM1: BioMAP Diversity Plus: 3C Assay for Vascular cell adhesion molecule 1 (VCAM1) Biomarker Activity (AID 2282999); details: BioMAP 3C HUVEC, VCAM1 ELISA, cytokine-stimulated; actives raise or lower the signal
How it was run: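 Vascular primary endothelium (human umbilical vein) was exposed to chemicals and assayed 24 h later. VCAM-1 levels came from ELISA, with DMSO serving as baseline for bidirectional fitting.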

[10] = molecular target: human Peroxisome Proliferator-activated Receptor alpha (PPARa), PPARA (gene 5465) (UniProt Q07869); assay: ATG_PPARa_TRANS: Attagene TRANS-FACTORIAL HepG2 Assay for human Peroxisome Proliferator-activated Receptor alpha (PPARa) (AID 2283001; active = hit-call score of the fitted dose curve at least 0.9, where 1 is the maximum)
Sequence of human Peroxisome Proliferator-activated Receptor alpha (PPARa), PPARA (gene 5465) (Q07869 whole entry, looked up, the tested form may be a part): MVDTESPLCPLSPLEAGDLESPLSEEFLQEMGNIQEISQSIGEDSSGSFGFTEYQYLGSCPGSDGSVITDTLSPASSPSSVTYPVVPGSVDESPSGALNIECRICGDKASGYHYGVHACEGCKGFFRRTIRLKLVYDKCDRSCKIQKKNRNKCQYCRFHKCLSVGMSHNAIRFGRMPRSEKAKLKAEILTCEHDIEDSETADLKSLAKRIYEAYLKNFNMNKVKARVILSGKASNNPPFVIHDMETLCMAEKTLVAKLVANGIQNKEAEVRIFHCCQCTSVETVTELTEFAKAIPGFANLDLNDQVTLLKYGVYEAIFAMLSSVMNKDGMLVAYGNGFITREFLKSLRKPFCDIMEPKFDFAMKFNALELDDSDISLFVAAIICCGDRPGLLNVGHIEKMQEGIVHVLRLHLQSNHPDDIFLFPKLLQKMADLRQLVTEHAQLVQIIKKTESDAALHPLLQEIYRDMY
How it was run: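 Exposure: 24 h, transiently transfected HepG2 cells. Endpoint: GAL4-UAS reporter mRNA, RT-PCR with capillary electrophoresis fluorescence. Baseline: DMSO; increases fitted.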

[11] = molecular target: human Peroxisome Proliferator-activated Receptor delta (PPARd), PPARD (gene 5467) (UniProt Q03181); assay: ATG_PPARd_TRANS: Attagene TRANS-FACTORIAL HepG2 Assay for human Peroxisome Proliferator-activated Receptor delta (PPARd) (AID 2283002; active = hit-call score of the fitted dose curve at least 0.9, where 1 is the maximum)
Sequence of human Peroxisome Proliferator-activated Receptor delta (PPARd), PPARD (gene 5467) (Q03181 whole entry, looked up, the tested form may be a part): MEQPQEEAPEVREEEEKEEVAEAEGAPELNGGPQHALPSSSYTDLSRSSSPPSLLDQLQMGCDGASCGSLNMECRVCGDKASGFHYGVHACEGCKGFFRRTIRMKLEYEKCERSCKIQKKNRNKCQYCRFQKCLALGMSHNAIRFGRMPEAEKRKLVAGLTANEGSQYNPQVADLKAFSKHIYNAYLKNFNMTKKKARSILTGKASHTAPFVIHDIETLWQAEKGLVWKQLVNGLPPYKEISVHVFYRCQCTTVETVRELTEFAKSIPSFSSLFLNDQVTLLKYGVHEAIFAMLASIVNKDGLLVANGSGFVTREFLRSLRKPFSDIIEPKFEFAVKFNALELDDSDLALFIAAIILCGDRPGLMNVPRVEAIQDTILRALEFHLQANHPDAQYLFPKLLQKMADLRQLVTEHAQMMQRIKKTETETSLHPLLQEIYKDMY
How it was run: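 Multiplexed trans-activation format: HepG2 liver cells expressing exogenous NR-Gal4 chimeras and GAL4-UAS reporters were exposed for 24 h. Reporter mRNA was detected by RT-PCR with capillary electrophoresis fluorescence; activity fitted as gain of signal relative to DMSO.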

[12] = read-out: Intercellular Adhesion Molecule 1 (ICAM1), ICAM1 (gene 3383); assay: BSK_3C_ICAM1: BioMAP Diversity Plus: 3C Assay for Intercellular Adhesion Molecule 1 (ICAM1) Biomarker Activity (AID 2283003); details: primary human endothelial cells (HUVEC); actives raise or lower the signal
How it was run: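 Using DMSO as baseline, bidirectional curve fitting was applied to ICAM-1 ELISA signals from HUVEC in the 3C system, measured 24 h after compound addition.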

[13] = BSK_3C_Proliferation: Cell Proliferation Assessment in the BioMAP Diversity Plus: 3C Assay (AID 2283006); details: primary human endothelial cells (HUVEC);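 for AC50: potency may reflect either rise or fall in cell number versus DMSO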
How it was run: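 Measured here: sulforhodamine B (0.1%) staining of TCA-fixed sub-confluent umbilical vein endothelial cultures 48 h post-dosing, absorbance 560 nm. DMSO served as negative control and baseline; both signal gain and loss were modelled.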

[14] = molecular target: Peroxisome proliferator-activated receptor gamma (Homo sapiens) (UniProt P37231); assay: ATG_PPARg_TRANS: Attagene TRANS-FACTORIAL HepG2 Assay for human Peroxisome Proliferator-activated Receptor-gamma (PPARg) (AID 2283007; active = hit-call score of the fitted dose curve at least 0.9, where 1 is the maximum)
Sequence of Peroxisome proliferator-activated receptor gamma (Homo sapiens) (P37231 whole entry, looked up, the tested form may be a part): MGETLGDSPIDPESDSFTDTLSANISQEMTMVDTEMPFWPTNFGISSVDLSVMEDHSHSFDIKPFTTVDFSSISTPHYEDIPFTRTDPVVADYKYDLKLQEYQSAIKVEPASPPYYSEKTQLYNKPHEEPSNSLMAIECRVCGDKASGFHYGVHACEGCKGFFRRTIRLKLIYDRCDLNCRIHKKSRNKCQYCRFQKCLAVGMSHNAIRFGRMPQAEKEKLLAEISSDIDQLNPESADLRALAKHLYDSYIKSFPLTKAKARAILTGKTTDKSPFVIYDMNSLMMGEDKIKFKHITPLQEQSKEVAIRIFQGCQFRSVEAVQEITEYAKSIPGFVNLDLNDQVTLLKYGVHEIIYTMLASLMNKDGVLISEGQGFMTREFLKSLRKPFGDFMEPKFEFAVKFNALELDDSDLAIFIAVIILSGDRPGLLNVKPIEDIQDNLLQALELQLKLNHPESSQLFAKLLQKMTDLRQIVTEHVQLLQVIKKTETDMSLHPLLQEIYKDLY
How it was run: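 HepG2 cells transiently transfected with multiplexed GAL4-UAS reporter units and exogenous chimeric NR-Gal4 proteins; reporter mRNA quantified after 24 h compound exposure by RT-PCR, fluorescent labelling, HpaI digestion and capillary electrophoresis; gain-of-signal fitted versus DMSO baseline.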

[15] = molecular target: Nuclear receptor subfamily 1 group I member 2 (Homo sapiens) (UniProt O75469); assay: ATG_PXR_TRANS: Attagene TRANS-FACTORIAL HepG2 Assay for human Pregnane X Receptor (PXR) (AID 2283008; active = hit-call score of the fitted dose curve at least 0.9, where 1 is the maximum)
Sequence of Nuclear receptor subfamily 1 group I member 2 (Homo sapiens) (O75469 whole entry, looked up, the tested form may be a part): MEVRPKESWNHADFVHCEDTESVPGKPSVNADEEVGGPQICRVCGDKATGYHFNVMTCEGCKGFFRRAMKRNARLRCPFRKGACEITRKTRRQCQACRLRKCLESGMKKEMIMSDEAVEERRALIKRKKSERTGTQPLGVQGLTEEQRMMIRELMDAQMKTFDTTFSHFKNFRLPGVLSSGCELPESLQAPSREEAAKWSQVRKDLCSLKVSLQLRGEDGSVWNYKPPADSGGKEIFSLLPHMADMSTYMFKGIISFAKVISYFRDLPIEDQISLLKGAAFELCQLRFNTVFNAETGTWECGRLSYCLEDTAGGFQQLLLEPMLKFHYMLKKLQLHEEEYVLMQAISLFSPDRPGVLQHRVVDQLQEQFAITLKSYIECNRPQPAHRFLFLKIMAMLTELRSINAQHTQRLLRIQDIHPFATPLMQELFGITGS
How it was run: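 Trans-factorial format: exogenous NR-Gal4 fusion activity, not endogenous factor, in transfected human HepG2 liver cells. After 24 h dosing, RNA isolated, reverse-transcribed, amplified and resolved by capillary electrophoresis; induction scored versus DMSO.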

[16] = molecular target: human Retinoic Acid Receptor gamma (RARg), RARG (gene 5916) (UniProt P13631); assay: ATG_RARg_TRANS: Attagene TRANS-FACTORIAL HepG2 Assay for human Retinoic Acid Receptor gamma (RARg) (AID 2283009; active = hit-call score of the fitted dose curve at least 0.9, where 1 is the maximum)
Sequence of human Retinoic Acid Receptor gamma (RARg), RARG (gene 5916) (P13631 whole entry, looked up, the tested form may be a part): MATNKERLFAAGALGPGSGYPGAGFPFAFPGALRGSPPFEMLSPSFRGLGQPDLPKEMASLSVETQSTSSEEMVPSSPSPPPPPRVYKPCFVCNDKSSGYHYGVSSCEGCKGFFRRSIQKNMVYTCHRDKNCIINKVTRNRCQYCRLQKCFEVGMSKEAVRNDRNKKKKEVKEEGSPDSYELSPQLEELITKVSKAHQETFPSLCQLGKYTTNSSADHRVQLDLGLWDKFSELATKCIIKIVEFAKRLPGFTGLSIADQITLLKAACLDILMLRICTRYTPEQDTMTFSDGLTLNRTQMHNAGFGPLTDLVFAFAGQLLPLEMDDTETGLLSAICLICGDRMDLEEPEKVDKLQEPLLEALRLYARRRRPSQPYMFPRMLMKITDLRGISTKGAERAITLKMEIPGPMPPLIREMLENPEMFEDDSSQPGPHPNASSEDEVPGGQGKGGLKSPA
How it was run: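 Gain-of-signal relative to DMSO is reported from fluorescent capillary electrophoresis of RT-PCR reporter products. These came from HepG2 cells expressing transfected RARg-GAL4 chimeras with UAS reporters, harvested 24 h after dosing.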

[17] = molecular target: human RAR-related Orphan Receptor beta (RORb), RORB (gene 6096) (UniProt Q92753); assay: ATG_RORb_TRANS: Attagene TRANS-FACTORIAL HepG2 Assay for human RAR-related Orphan Receptor beta (RORb) (AID 2283010; active = hit-call score of the fitted dose curve at least 0.9, where 1 is the maximum)
Sequence of human RAR-related Orphan Receptor beta (RORb), RORB (gene 6096) (Q92753 whole entry, looked up, the tested form may be a part): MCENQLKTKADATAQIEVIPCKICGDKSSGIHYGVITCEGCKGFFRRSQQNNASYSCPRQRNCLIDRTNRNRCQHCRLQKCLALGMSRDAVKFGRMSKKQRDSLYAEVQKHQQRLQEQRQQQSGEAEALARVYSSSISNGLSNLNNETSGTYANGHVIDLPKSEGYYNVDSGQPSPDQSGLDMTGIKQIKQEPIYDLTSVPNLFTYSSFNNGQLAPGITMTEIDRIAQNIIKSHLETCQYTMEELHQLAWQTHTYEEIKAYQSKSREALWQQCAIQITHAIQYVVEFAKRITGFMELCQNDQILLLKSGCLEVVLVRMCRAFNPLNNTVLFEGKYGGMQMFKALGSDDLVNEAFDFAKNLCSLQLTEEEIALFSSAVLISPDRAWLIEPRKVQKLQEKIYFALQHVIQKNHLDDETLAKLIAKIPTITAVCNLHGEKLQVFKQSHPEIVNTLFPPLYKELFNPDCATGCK
How it was run: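 Multiplexed transcription-factor reporter assay: HepG2 cells transiently carrying NR-Gal4/GAL4-UAS constructs, 24 h treatment, mRNA quantified by RT-PCR plus capillary electrophoresis fluorescence; activity scored as induction over DMSO.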

[18] = molecular target: human Retinoic Acid Receptor beta (RARb), RARB (gene 5915) (UniProt P10826); assay: ATG_RARb_TRANS: Attagene TRANS-FACTORIAL HepG2 Assay for human Retinoic Acid Receptor beta (AID 2283004; active = hit-call score of the fitted dose curve at least 0.9, where 1 is the maximum)
Sequence of human Retinoic Acid Receptor beta (RARb), RARB (gene 5915) (P10826 whole entry, looked up, the tested form may be a part): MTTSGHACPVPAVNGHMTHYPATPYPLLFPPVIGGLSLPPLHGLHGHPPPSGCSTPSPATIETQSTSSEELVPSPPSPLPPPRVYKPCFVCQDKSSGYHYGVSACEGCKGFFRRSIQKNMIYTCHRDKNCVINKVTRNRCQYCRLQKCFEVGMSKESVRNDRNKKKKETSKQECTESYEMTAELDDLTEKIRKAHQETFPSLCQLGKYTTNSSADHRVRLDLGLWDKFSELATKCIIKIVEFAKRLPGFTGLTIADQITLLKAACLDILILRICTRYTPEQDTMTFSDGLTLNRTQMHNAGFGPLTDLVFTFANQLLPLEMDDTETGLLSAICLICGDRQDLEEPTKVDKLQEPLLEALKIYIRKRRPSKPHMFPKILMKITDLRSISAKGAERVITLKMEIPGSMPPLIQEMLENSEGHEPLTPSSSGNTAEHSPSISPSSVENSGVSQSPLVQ
How it was run: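 HepG2 cells transiently transfected with multiplexed GAL4-UAS reporter units expressing chimeric NR–Gal4 fusions; 24 h compound exposure. Reporter mRNA quantified by RT-PCR, 6-FAM labelling, HpaI digestion and capillary electrophoresis; gain-of-signal fitted against DMSO baseline.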

[19] = molecular target: Retinoic acid receptor alpha (Homo sapiens) (UniProt P10276); assay: ATG_RARa_TRANS: Attagene TRANS-FACTORIAL HepG2 Assay for human Retinoic Acid Receptor alpha (RARa) (AID 2283005; active = hit-call score of the fitted dose curve at least 0.9, where 1 is the maximum)
Sequence of Retinoic acid receptor alpha (Homo sapiens) (P10276 whole entry, looked up, the tested form may be a part): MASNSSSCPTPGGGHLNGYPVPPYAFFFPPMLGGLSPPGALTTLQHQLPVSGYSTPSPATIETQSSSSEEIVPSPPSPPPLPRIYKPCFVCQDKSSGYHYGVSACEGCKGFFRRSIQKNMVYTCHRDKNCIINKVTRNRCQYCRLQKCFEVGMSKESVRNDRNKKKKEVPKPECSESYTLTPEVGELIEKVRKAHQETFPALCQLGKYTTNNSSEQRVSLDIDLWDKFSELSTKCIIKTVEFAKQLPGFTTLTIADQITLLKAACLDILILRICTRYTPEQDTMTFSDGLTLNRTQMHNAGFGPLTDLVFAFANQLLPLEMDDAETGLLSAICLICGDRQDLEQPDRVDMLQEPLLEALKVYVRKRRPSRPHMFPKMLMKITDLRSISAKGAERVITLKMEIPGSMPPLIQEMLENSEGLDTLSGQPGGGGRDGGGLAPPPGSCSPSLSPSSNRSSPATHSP
How it was run: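 HepG2 cells transiently transfected with multiple reporter units expressing chimeric RARα-GAL4 fusion, with GAL4-UAS-driven reporters. After 24 h compound exposure, reporter mRNA induction quantified by RT-PCR and capillary electrophoresis with fluorescent labeling; gain-of-signal fitted relative to DMSO control.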

Measured: AC50

COP(=S)(OC)Oc1c(Cl)cc(C)cc1Cl
active: [4] 29.2 µM | [13] 20 µM | [15] 6.51 µM
not listed: [16] | [17] | [18] | [19]
inactive: all other assays above

C[C@]12CCC(=O)C[C@@H]1CC[C@@H]1[C@@H]2CC[C@]2(C)[C@@H](O)CC[C@@H]12
active: [3] 57.9 µM | [4] 61.4 µM and 57.3 µM | [5] 86.1 µM | [6] 51.4 µM | [8] 18.6 µM | [13] 18.3 µM | [15] 11.9 µM
inactive: [1] | [2] | [3] | [4] | [5] | [6] | [7] | [9] | [10] | [12] | [14] | [15] | [16] | [17]

ClCCBr
not listed: [7] | [8] | [9] | [12] | [13] | [16] | [18] | [19]
inactive: all other assays above

O=C(Nc1ccc2[nH]ccc2c1)c1cc2cc(F)ccc2n1Cc1cccc(F)c1
active: [2] 16.6 µM | [3] 7.2 µM | [4] 8.08 µM | [5] 11 µM | [7] 8.59 µM | [8] 7.15 µM | [9] 11.7 µM | [12] 13.7 µM | [13] 3.44 µM
inactive: [1] | [6] | [11] | [14] | [15]

CCN1CCC2(CC1)COc1cc3c(cc12)N(C(=O)c1ccc(-c2ccc(-c4nnc(C)o4)cc2C)cc1)CC3
active: [4] 5.17 µM | [7] 13.2 µM | [8] 9.27 µM | [9] 26.9 µM | [12] 29.2 µM | [13] 5.23 µM
not listed: [14]
inactive: all other assays above

Cc1ccccc1N
not listed: [14] | [15] | [16] | [17] | [18] | [19]
inactive: all other assays above

CC(C)(OO)c1ccccc1
not listed: [15] | [16] | [18] | [19]
inactive: all other assays above
